In the supplement of paper PMC6555819:

Assays:
Assay in all cases: PBM binding z-score (relative to random genomic background probes); higher = stronger binding; sequences stand for … in GC…GCGATTGACAGCGTAGAATGAAGG
[1] = test system: FXR:RXRa (NR concentration 270 nM, RXRa partner concentration 90 nM)
Summary of the method: (§1)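 Each nuclear receptor dimer, without ligand, was incubated for 1 h on custom Agilent 4×180K protein-binding microarrays. Binding was detected with antibodies against each partner (one per run), and scanned fluorescence was regression-normalized. The binding z-scores are referenced to random human genomic background probes.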

[2] = test system: LXRa:RXRa (NR concentration 270 nM, RXRa partner concentration 90 nM)
Summary of the method: as §1

[3] = test system: LXRa homodimer (NR concentration 270 nM)
Summary of the method: as §1

[4] = test system: LXRb:RXRa (NR concentration 270 nM, RXRa partner concentration 90 nM)
Summary of the method: as §1

[5] = test system: LXRb homodimer (NR concentration 270 nM)
Summary of the method: as §1

[6] = test system: PPARa:RXRa (NR concentration 270 nM, RXRa partner concentration 90 nM)
Summary of the method: as §1

[7] = test system: PPARg:RXRa (NR concentration 180 nM, RXRa partner concentration 90 nM)
Summary of the method: as §1

[8] = test system: PPARg:RXRa 270nM:90nM, anti-RXR (NR concentration 270 nM, RXRa partner concentration 90 nM)
Summary of the method: as §1

[9] = test system: PPARg:RXRa 30nM:10nM, anti-RXR (NR concentration 30 nM, RXRa partner concentration 10 nM)
Summary of the method: as §1

[10] = test system: PPARg:RXRa 90nM:30nM, anti-RXR (NR concentration 90 nM, RXRa partner concentration 30 nM)
Summary of the method: as §1

Sequence | PBM binding z-score [1] | PBM binding z-score [2] | PBM binding z-score [3] | PBM binding z-score [4] | PBM binding z-score [5] | PBM binding z-score [6] | PBM binding z-score [7] | PBM binding z-score [8] | PBM binding z-score [9] | PBM binding z-score [10]
TAGCCGAGGTCAGATCGGGCCAGTATACGCTATA | 5.46 | 4.26 | 0.00263 | 3.74 | 0.611 | 4.8 | 3.14 | 3.56 | 1.05 | 2.17
TCTTGTAGATCATTAGAGGTTAAGAAAGTGCGCT | 1.06 | 4.79 | 1.68 | 2.27 | 0.3 | 1.77 | -0.111 | 1.81 | 2.85 | 2.33
TCATATAGGCAAAGGTGAAAGTCGAACGATATGA | 0.772 | 1.05 | -0.253 | 1.07 | -0.302 | 2.98 | 3.35 | 4.39 | 3.88 | 4.56
CAAACTAGGTCACAGAAGTCAAAGTCCGTGCGTA | 4.23 | 3.17 | 0.883 | 2.77 | 0.529 | 5.49 | 8.96 | 7.26 | 5.36 | 6.93
CCTGCTATGTCAATGGTCAGCTAAAGCAGCTCGC | -0.419 | -0.17 | -0.882 | -0.227 | -0.272 | -0.207 | 0.344 | 1.53 | -0.198 | 0.923
CAGCCTAGGTCAGCGCCAGTATAGGAGGAACGTT | 1.62 | 1.05 | -0.445 | 0.71 | -0.863 | 1.92 | 0.956 | 1.24 | -0.327 | 0.61
ATATGTAAGTTAGCTGGGGTCATTCAGACTAGGC | 4.05 | 3.87 | 1.64 | 4.47 | 0.895 | 4.17 | 1.49 | 2.48 | 0.721 | 1.49
TGAATGAGGTTATAAGATCAGGAAACGTTGCAAA | 1.24 | 1.53 | -0.511 | 1.5 | -0.0615 | 2.98 | 1.29 | 2.14 | 0.703 | 1.62
AGAATGAGGTTAAGCTCAGGGAAACAGAATACAT | 2.88 | 1.94 | -0.491 | 1.79 | -0.626 | 3.77 | 2.4 | 2.58 | 0.895 | 1.48
TCATATAGGTCAACAGGTGAAAGTCCGTAAGTTA | 6.45 | 5.39 | 1.85 | 4.2 | 1.2 | 5.91 | 8.36 | 7.51 | 5.85 | 7.17
CCTTACTGGTCACTCCAGGTTATAGCATCGGAGT | 0.959 | 4.64 | 1.95 | 1.39 | 0.798 | 0.503 | 0.265 | 0.0704 | 0.0345 | 0.0913
GATACAGGGTCAAGGCCAGAGCACGCGTATTGAT | 6.68 | 4.17 | 0.0226 | 3.67 | -0.301 | 5.48 | 5.84 | 5.3 | 2.03 | 4.13
